Screening data from PubChem BioAssay.
Only a selection was taken, and hits are over-represented in it overall.
14-3-3 PPI – alters human 14-3-3 gamma binding to Raf peptide; P61981; FP, 14-3-3gamma / TMR-pS259-Raf peptide binding; inhibition, % at 40 µM; 0.19% of 160,000 active; in the data active means inhibition above about 30%;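 further: 0% = protein plus tracer without compound and 100% = blank with tracer alone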
Target sequence (P61981 whole entry, looked up): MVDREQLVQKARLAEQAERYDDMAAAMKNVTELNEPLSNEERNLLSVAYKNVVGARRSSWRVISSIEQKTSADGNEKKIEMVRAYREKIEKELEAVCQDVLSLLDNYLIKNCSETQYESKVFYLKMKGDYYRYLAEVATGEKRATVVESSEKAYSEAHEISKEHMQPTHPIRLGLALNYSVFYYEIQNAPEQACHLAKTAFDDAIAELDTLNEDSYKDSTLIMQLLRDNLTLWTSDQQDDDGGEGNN
Active calls of the source: *.

SMILES | 14-3-3 PPI
COC(=O)c1sc(NC(=O)C(F)(F)F)c(C(=O)OC)c1C | -8
COc1ccc(C(=O)N2CCN(C(=O)c3cccnc3)CC2)cc1OC | 5
CCCNC(=O)c1ccc2c(c1)ncn2-c1ccc(OC)cc1 | -48
Cc1cc(C)cc(-n2ccnc2SCC(=O)NC2CCCC2)c1 | 31*
CCS(=O)(=O)Nc1cccc(C2=NN(S(C)(=O)=O)C(c3ccccc3F)C2)c1 (stereo unspecified) | -362
CNc1c(C(=O)O)ccc2c1C(=O)c1ccccc1C2=O | -149
CSc1nnc2c(n1)OC(c1ccccc1O)Nc1ccccc1-2 (stereo unspecified) | 1
CCCSc1nnc2c(n1)OC(c1ccsc1)Nc1ccc(Br)cc1-2 (stereo unspecified) | -65
CCCSc1nnc2c(n1)OC(C=Cc1ccco1)Nc1ccccc1-2 (stereo unspecified) | -18
CCOc1cc(C2C3=C(CCCC3=O)N(CC)C3=C2C(=O)CCC3)cc(Br)c1O | 41*
CCCSc1nnc2c(n1)OC(c1cccs1)Nc1ccc(Br)cc1-2 (stereo unspecified) | -26
CCCCCCSc1nnc2c(n1)OC(c1cccnc1)Nc1ccccc1-2 (stereo unspecified) | 68*
Cc1ccc(C(=O)NCCNC(=O)c2ccncc2)cc1 | 0
Cn1c(=O)cc2c3c(c(N4CCOCC4)ccc31)C(=O)c1ccccc1-2 | 33*
Cc1ccc([N+](=O)[O-])cc1Nc1ccc2nonc2c1[N+](=O)[O-] | 2
COc1ccccc1Nc1ncc(C(=O)Nc2cc(OC)c(OC)c(OC)c2)c2ccccc12 | -12
Nc1c(C(=O)NCCc2ccccc2)sc2nc(-c3ccccc3)cc(C(F)(F)F)c12 | -2
CSc1nnc2c(n1)OC(c1ccc(N(C)C)cc1)Nc1ccccc1-2 (stereo unspecified) | -2
CCCCSc1nnc2c(n1)OC1(CCCC1)Nc1ccccc1-2 | 117*
CCCSc1nnc2c(n1)OC(c1ccc(Cl)cc1)Nc1ccccc1-2 (stereo unspecified) | -20
COc1ccc(C(=O)C(=O)c2ccc(OC)c(OC)c2)cc1OC | 1
Cc1ccc(C2C3CN(C(C)C)CC=C3C(C#N)=C(N)C2(C#N)C#N)cc1 (stereo unspecified) | 36*
Cc1cc(C)n2nc(SCC(=O)NCC3COc4ccccc4O3)nc2n1 (stereo unspecified) | -9
O=C(CNC(=O)c1ccc(Br)o1)OCC(=O)c1ccccc1 | -2
Cc1ccc2cc3cc(C(=O)N4CCN(C5CCCCC5)CC4)oc3nc2c1 | 17
SMILES | 14-3-3 PPI
O=C(NCc1ccccc1)c1cnn2c(C(F)(F)F)cc(-c3cccs3)nc12 | -5
CC(=O)Nc1ccc(N=Cc2nc(-c3ccc(C)cc3)oc2O)cc1 | -6
O=C(Oc1ccc(C2CCCCC2)cc1)c1ccccc1F | 31*
CCOc1ccccc1NC(=O)CSC1=Nc2ccccc2C2=NC(c3ccccc3)C(=O)N12 (stereo unspecified) | -77
O=C1c2ccccc2C(=O)c2c(Br)cccc21 | -2
Nc1c(C(=O)N2CCc3ccccc3C2)sc2nc3c(cc12)CCCCCC3 | -6
C=CCOc1cccc(C2Nc3ccccc3-c3nnc(SCC=C)nc3O2)c1 (stereo unspecified) | 140*
CCOc1cccc(C2NC(=O)NC(C)=C2C(=O)OC2CCCCCC2)c1 (stereo unspecified) | -3
CCCCSc1nnc2c(n1)OC(CC)Nc1ccc(Br)cc1-2 (stereo unspecified) | -35
CC1CC(C)CN(c2cc(NCCCC(=O)O)c3c4c(onc24)-c2ccccc2C3=O)C1 (stereo unspecified) | -13
O=C1Nc2cc(C(=O)N3CCCC3)ccc2SC1N1CCN(c2ccc(Cl)cc2)CC1 (stereo unspecified) | 1
Cc1cc(N2C(=O)C3CCCCC3C2=O)ccc1N1C(=O)c2ccc(Cl)cc2C1=O (stereo unspecified) | 4
O=C1CCCC2=C1C1(O)C(=O)c3ccccc3C1(O)O2 (stereo unspecified) | 56*
C#CCSc1nnc(C)c(=O)[nH]1 | -1
COc1ccc(N2CCN(CCNC(=O)c3cccn4c(=O)c5ccc(Cl)cc5nc34)CC2)cc1 | -10
N#Cc1c(/N=C/c2ccco2)sc2c1CCCCC2 | -7
O=C(O)c1ccc2c3c(ncnc13)-c1ccccc1C2=O | 40*
COc1cc(C2C(C(=O)Nc3ccc(C)cn3)=C(C)NC3=C2C(=O)CCC3)ccc1OCc1ccccc1 (stereo unspecified) | -13
O=C(Nc1cccc(N=Cc2c(O)ccc3cc([N+](=O)[O-])ccc23)c1)c1ccc(F)cc1 | -1
O=C(CCS(=O)(=O)Cc1cccc(Cl)c1)NCCc1ccc(Cl)cc1 | 2
CCc1nc(C)ccc1OCC(=O)NCCCN(C)C | -4
COc1ccccc1N=Cc1c(O)c(C(=O)Nc2ccccc2)cc2ccccc12 | 13
Cc1cc(-c2ccccc2C(=O)O)on1 | -2
COc1cccc2c3c(c(C)nc12)CC(C)S3 (stereo unspecified) | -6
Cc1cc2c(cc1C)C(c1ccccc1C(F)(F)F)CC(=O)N2 (stereo unspecified) | -9
SMILES | 14-3-3 PPI
Cc1cccc(N=Cc2c(O)c(C(=O)Nc3ccccc3C)cc3ccccc23)c1 | -16
CCN(CC)C(=O)CSc1nc2ccsc2c(=O)n1CCc1ccc(Cl)cc1 | -1
COc1ccc(NS(=O)(=O)c2ccc(NC(=NS(=O)(=O)c3ccccc3)c3ccccc3)cc2)nn1 | -4
Cc1ccccc1NC(=O)c1cc2ccccc2c(C=Nc2ccc([N+](=O)[O-])cc2O)c1O | -105
CC(=O)c1c2c3c(c(Br)ccc3n(C)c1=O)C(=O)c1ccccc1-2 | -1
Cc1cccc(CCN=c2c([N+](=O)[O-])nn(-c3ccc4c(c3)OCCO4)n2O)c1 | 72*
N#Cc1cc(-c2ccccc2C(F)(F)F)no1 | 7
O=C(Cn1cc2c(n1)CCCC2)NCc1cccs1 | -4
CC(=O)c1ccc(N2C(=O)C3C4C=CC(C4)C3C2=O)cc1 (stereo unspecified) | -8
CCOC(=O)C1=C(C)NC(C)=C(C(=O)OC)C1c1cccc([N+](=O)[O-])c1 (stereo unspecified) | 0
Cn1c(=O)c(N)c2c3c(cccc31)C(=O)c1ccccc1-2 | 109*
CCc1ccc(CNC(=O)Cn2ncc3c(=O)oc4ccccc4c32)cc1 | 0
Cc1cccc(C(=O)Nc2cccc(NC(=O)c3ccc(F)cc3)c2)c1 | 2
COC(=O)c1ccc(N=Cc2c(OC(=O)c3cccc([N+](=O)[O-])c3)ccc3ccccc23)cc1 | 3
Nc1cc(-c2ccco2)no1 | -4
O=C(NCc1ccc(F)cc1)C(Sc1ccccc1)c1ccccc1 (stereo unspecified) | -1
Cc1c(NC(=O)c2ccccc2)cc(S(=O)(=O)c2ccc(Cl)cc2)c(O)c1C | -12
O=C1c2ccccc2C(=O)c2c1ccc(N1C(=O)c3ccccc3C1=O)c2Cl | 8
COc1ccc(N2CCN(CCNC(=O)c3cccn4c(=O)c5cc6ccccc6cc5nc34)CC2)cc1 | 179*
Cc1ccc(N=Cc2cc(Cl)cc([N+](=O)[O-])c2O)c(O)c1 | -52
CCOC(=O)C1=C(C)NC(C)=C(C(=O)OCC)C1c1cn(-c2ccccc2)nc1-c1ccc(Br)cc1 | -2
Nc1nc2ccccc2c(=O)s1 | 3
O=C(COc1ccc(Br)cc1)Nc1cccnc1 | -11
COc1ccc(Nc2ccc3c4c(ncnc24)-c2ccccc2C3=O)cc1 | -72
Oc1ccc2ccccc2c1C=Nc1cccn2cc(-c3ccccc3)nc12 | 93*
CCCCCn1c(=O)[nH]c2cc(C(=O)N3CCN(c4ccc([N+](=O)[O-])cc4)CC3)ccc2c1=O | -5
